The text below walks through data of PubChem BioAssay (NCATS).

Experiment [1] deals with Calcium and integrin-binding protein 1 (Homo sapiens) (UniProt Q99828). In words: Primary qHTS for Identification of Calcium Integrin Binding Protein 1 (CIB1) Competitor (AID 1508620; active means well fitted curve in the direction sought with a large enough effect; an effect the other way counts as inactive or inconclusive;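 further: GST tagged CIB1 binding a fluorescein labelled alphaIIb integrin peptide tracer; top concentration of the series differs between compounds; on the % scale 0 is the no-effect control and ±100 the full control effect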). The conditions noted are these: CIB1-GST / FITC-alphaIIb peptide fluorescence polarization; series mostly up to 114 µM. Put shortly: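 CIB1-GST (1 uM final) and compound incubated 15 min at room temperature before adding FITC-alphaIIb peptide tracer (100 nM final). Competition for binding read by fluorescence polarization (ex 480, em 540) after another 15 min at room temperature.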

A short description of experiment [2]: A High-Content qHTS Against Drug Library for the Identification of Small Molecules that Inhibit DYT1 Early Onset Primary Dystonia-Associated Cell Pathology (AID 1645839; calls by dose curve; further: potency means the concentration at half of the fitted maximal effect). As to conditions: HEK293 Flp-In EGFP-delE TorsinA, punctate imaging, 48 h; series mostly up to 46.1 µM. The method, boiled down: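 High-content imaging quantified EGFP-TorsinA mislocalization in HEK293-derived cells inducibly expressing DYT1 mutant torsinA, after 48 h exposure to compound given together with tetracycline induction. Cell count served as a toxicity channel alongside %pathology.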

For experiment [3], the target named is Cytochrome P450 2D6 (Homo sapiens) (UniProt P10635). Nature of the experiment: Cytochrome P450 family 2 subfamily D member 6 (CYP2D6) small molecule antagonists: luciferase biochemical (cell-free) qHTS assay (AID 1645840). Further: nearly all actives have a fitted effect of over 55% in size. Further: potency means the concentration at half of the fitted maximal effect. The conditions noted are these: P450-Glo CYP2D6 enzyme, luciferin luminescence, 1 h; series mostly up to 57.4 µM. Put shortly:
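P450-Glo CYP2D6 system: proluciferin substrate converted by enzyme to luciferin, read by luminescence proportional to activity. Enzyme-substrate mix with compound 10 min at room temperature, then NADPH regeneration 1 h before detection reagent.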

Experiment [4] deals with Cytochrome P450 2C9 (Homo sapiens) (UniProt P11712). In words: Cytochrome P450 family 2 subfamily C member 9 (CYP2C9) small molecule antagonists: luciferase biochemical (cell-free) qHTS assay (AID 1645842). Further: nearly all actives have a fitted effect of over 55% in size. Further: potency means the concentration at half of the fitted maximal effect. The conditions noted are these: P450-Glo CYP2C9 enzyme assay, luciferin luminescence; series mostly up to 57.4 µM. Put shortly: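 P450-Glo CYP2C9 system: proluciferin substrate with enzyme in mix containing 0.4% BSA, 10 min at room temperature, then NADPH regeneration solution added and incubated 1 h at 37C. Detection reagent stopped reaction; luminescence read after 20 min as RLU.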

The nature of experiment [5]: Counterscreen qHTS for small molecule stabilizers of the endoplasmic reticulum resident proteome: GLuc-NoTag assay (AID 1508627; active means well fitted curve in the direction sought with a large enough effect; an effect the other way counts as inactive or inconclusive; further: potency means the concentration at half of the fitted maximal effect). The conditions noted are these: Gaussia luciferase NoTag secretion counterscreen, luminescence, thapsigargin 100 nM for final 4 h; series mostly up to 76.4 µM. The method, boiled down:
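Counterscreen line: SH-SY5Y-GLuc-NoTag cells, treated with compound 19 hr before a 4 hr, 100 nM thapsigargin calcium depletion. Secreted Gaussia luciferase in the medium was measured by luminescence after coelenterazine was added (0.07x final), with cells unlysed.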

Experiment [6] has as its target Papain (Carica papaya) (UniProt P00784). Nature of the experiment: Primary qHTS assay for inhibitors of the protease papain (AID 1645873; active means well fitted curve in the direction sought with a large enough effect; an effect the other way counts as inactive or inconclusive;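 further: papain turnover of Z-FR-AMC read as the AMC fluorescence gain over 10 min; on the % scale 0 is the no-effect control and ±100 the full control effect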). As to conditions: papain Z-FR-AMC cleavage, AMC fluorescence; series mostly up to 49.8 µM.
Experiment [7] addresses Cytochrome P450 3A4 (Homo sapiens) (UniProt P08684). Nature of the experiment: Cytochrome P450 family 3 subfamily A member 4 (CYP3A4) small molecule antagonists: luciferase qHTS assay (AID 1645841). Further: nearly all actives have a fitted effect of over 45% in size. As to conditions: P450-Glo CYP3A4 enzyme assay, luciferin luminescence; series mostly up to 57.4 µM. Put shortly:
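Luminescent CYP3A4 activity readout: compounds plus enzyme-substrate mix 10 min at room temperature, reaction started with NADPH regenerating system for 1 h, stopped with detection reagent, read after 20 min. Ketoconazole served as control.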

Experiment [8] in a line: Cell Viability qHTS for small molecule stabilizers of the endoplasmic reticulum resident proteome (AID 1508629; active means well fitted curve in the direction sought with a large enough effect; an effect the other way counts as inactive or inconclusive;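 further: human SH-SY5Y neuroblastoma cells carrying the GLuc-SERCaMP reporter; compound exposure about 46 h in total before the viability read; on the % scale 0 is the no-effect control and ±100 the full control effect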). As to conditions: cell viability counter-screen, 100 nM thapsigargin for final 4 h.

SMILES strings stand for the structures. Several values for one entry are separate records, joined by “and”; a condition that tells them apart may be missing. Equal entries are not always repeated. Results filed as inconclusive are left out. The source holds several records for some structures; these can differ, active in one and inactive in another. Activity calls are given as the source filed them. Unless noted, the call rests on the fitted dose curve; in most records, active means well fitted curve in the direction sought with a large enough effect in the repeat runs; inconclusive means weak or mixed curves; inactive means no such curve, though single readings can be large; an effect the other way counts as inactive or inconclusive.

Sequence of Calcium and integrin-binding protein 1 (Homo sapiens) (Q99828 whole entry, looked up): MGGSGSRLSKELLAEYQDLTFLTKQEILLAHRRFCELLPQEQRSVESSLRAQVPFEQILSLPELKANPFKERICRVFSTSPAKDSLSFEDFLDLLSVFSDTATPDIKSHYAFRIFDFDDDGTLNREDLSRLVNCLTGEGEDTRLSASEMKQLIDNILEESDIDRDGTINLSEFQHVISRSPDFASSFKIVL
Sequence of Cytochrome P450 2C9 (Homo sapiens) (P11712 whole entry, looked up): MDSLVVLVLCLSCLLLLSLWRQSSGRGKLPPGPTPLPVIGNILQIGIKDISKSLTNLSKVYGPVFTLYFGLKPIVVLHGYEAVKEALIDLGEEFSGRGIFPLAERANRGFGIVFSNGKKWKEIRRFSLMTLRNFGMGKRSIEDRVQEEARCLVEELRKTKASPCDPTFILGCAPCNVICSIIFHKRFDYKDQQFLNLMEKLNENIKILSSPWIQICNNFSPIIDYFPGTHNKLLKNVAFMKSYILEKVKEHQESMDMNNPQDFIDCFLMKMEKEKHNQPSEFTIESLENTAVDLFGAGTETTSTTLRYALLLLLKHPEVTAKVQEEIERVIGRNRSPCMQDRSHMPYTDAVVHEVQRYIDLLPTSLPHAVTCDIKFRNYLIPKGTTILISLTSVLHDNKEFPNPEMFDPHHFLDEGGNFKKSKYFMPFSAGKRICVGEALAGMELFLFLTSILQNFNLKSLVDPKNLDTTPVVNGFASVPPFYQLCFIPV
Sequence of Cytochrome P450 2D6 (Homo sapiens) (P10635 whole entry, looked up): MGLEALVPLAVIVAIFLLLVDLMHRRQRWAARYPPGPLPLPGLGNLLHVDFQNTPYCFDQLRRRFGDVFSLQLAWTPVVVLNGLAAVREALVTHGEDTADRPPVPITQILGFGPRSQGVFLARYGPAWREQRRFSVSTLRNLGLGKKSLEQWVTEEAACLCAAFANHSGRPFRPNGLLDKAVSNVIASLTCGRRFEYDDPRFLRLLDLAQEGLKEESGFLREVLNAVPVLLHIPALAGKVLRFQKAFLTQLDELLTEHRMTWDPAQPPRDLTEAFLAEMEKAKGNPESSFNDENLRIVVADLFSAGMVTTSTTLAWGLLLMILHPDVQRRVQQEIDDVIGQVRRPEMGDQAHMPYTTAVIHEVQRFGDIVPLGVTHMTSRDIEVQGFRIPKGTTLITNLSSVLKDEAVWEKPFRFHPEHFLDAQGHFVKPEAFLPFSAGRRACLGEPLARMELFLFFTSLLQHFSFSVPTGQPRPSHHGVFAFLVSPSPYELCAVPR
Sequence of Cytochrome P450 3A4 (Homo sapiens) (P08684 whole entry, looked up): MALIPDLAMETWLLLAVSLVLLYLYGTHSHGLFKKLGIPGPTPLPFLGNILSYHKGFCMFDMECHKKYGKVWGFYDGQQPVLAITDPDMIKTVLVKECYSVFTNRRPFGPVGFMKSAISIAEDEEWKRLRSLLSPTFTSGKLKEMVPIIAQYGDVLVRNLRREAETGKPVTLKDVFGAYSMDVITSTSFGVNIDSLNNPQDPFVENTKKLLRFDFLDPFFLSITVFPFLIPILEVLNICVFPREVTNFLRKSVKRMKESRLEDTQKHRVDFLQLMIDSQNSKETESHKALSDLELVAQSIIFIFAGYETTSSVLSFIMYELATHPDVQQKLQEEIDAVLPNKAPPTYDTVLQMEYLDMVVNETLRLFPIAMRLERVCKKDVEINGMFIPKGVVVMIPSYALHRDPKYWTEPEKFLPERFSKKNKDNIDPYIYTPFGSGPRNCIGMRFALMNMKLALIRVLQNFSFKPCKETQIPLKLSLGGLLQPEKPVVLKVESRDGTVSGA
Sequence of Papain (Carica papaya) (P00784 whole entry, looked up): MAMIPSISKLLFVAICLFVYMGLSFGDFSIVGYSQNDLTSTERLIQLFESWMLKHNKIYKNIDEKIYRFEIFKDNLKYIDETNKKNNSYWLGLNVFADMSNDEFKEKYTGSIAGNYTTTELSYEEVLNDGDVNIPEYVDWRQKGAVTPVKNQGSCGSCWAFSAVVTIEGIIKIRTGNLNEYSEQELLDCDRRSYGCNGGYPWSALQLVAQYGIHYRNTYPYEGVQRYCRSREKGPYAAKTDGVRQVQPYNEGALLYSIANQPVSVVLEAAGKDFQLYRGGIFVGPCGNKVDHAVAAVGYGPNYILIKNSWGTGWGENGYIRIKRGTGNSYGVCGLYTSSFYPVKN

For `[O-][n+]1ccccc1SSc1cccc[n+]1[O-]`, the Potency result in experiment [1] is “inactive”. Also, the Potency was 3.16 µM (active) in experiment [2], 1.34 µM (active) in experiment [3] and 1.34 µM (active) in experiment [4].
As to `O=C(O)/C=C\C(=O)O`, the Potency entry in experiment [1], in experiment [2], in experiment [3] and in experiment [4] was “inactive” each time.
For `CC(=O)SCC(CC(=O)c1ccc(C)cc1)C(=O)O` (centres undefined), the Potency result in experiment [1], in experiment [2] and in experiment [3] was “inactive” in each case.
Consider `N.N.N.N.N.N.N.N.N.N.N.N.N.N.O.O.[Ru+4].[Ru+5].[Ru+5]`, for which the Potency in experiment [5] was 7.08 µM (active). Besides, the Potency entry in experiment [6] is “inactive”.
For the compound `Nc1ccc(C(=O)O)c(O)c1`, the Potency entry in experiment [1], in experiment [2], in experiment [3] and in experiment [4] was “inactive” throughout.
For `Nc1ccc([N+](=O)[O-])cc1O`, in experiment [1], the Potency result is “inactive”. In addition, the Potency in experiment [4] was 39.9 µM (active).
Consider `N#C/C(=C\c1c[nH]c2ccccc12)C(=O)c1ccc(O)c(O)c1`, for which, in experiment [5], the Potency result was “inactive”.
On to `Cc1ccc(C(=O)c2ccc(CC(=O)O)n2C)cc1`, for which the Potency entry in experiment [1], in experiment [2] and in experiment [3] was “inactive” in each case. For the same compound, the Potency entry in experiment [4] is “inactive and 15.1 µM (active)”.
Regarding `C=CCCCCCCCCC(=O)O`, the Potency entry in experiment [1], in experiment [2], in experiment [3] and in experiment [4] was “inactive” each time.
On to `CC(C(=O)O)c1ccc2c(c1)[nH]c1ccc(Cl)cc12` (centres undefined), for which the Potency result in experiment [1], in experiment [2], in experiment [3] and in experiment [4] was “inactive” each time.
Turning to `CO[C@@]1(NC(=O)Cc2cccs2)C(=O)N2C(C(=O)O)=C(COC(N)=O)CS[C@@H]21`, the Potency entry in experiment [1], in experiment [2], in experiment [3] and in experiment [4] was “inactive” throughout.
In the case of `C=C[C@H]1CN2CC[C@@H]1C[C@@H]2[C@@H](O)c1ccnc2ccc(OC)cc12`, in experiment [5], the Potency was 3.98 µM (active).
Consider `CCOC(=O)c1ccccc1O`, for which the Potency result in experiment [1], in experiment [2], in experiment [3] and in experiment [4] was “inactive” in each case. For the same compound, in experiment [7], the call was inactive.
Take `O=C1CN(/N=C/c2ccc(-c3ccc([N+](=O)[O-])cc3)o2)C(=O)N1`: in experiment [5], the Potency result was “inactive”. In experiment [8], the max response is 25.5% (inactive).
